Source: PubChem BioAssay (several laboratories)
A3A deaminase: human APOBEC3A DNA deaminase inhibition; P31941; recombinant A3A, FAM/TAMRA ssDNA deamination fluorescence; 330,000 compounds, 0.41% hits; inhibition, % at 20 µM;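 active = at least 40% inhibition at 20 µM here, with at most 30% in a related deaminase screen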
Target sequence (P31941 whole entry, looked up): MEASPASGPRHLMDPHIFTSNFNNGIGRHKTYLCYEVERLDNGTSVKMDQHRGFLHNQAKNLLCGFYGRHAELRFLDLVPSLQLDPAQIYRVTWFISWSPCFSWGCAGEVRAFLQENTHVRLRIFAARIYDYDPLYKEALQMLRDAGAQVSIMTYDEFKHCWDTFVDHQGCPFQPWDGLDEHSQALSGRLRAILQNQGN
MIN6 prolif: induces beta-cell replication in MIN6 cells | MIN6 cells proliferation, ATPlite luminescence, 48 h; cells starved in 0.2% serum; 100% = growth in 10% serum | proliferation, % at 10 µM | 330,000 compounds, 0.29% hits | AID 2380;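 active = compounds whose signal lies at least 3.5 SD above the mean of all wells on their plate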
CendR NRP1 mod: NRP-1/CendR interaction modulation. FAM-RPARPAR peptide binding to NRP-1, fluorescence polarization. O14786. inhibition, % at 25 µM. 360,000 compounds, 0.85% hits;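 active = inhibition or corrected inhibition above about 18%, plus a signal ratio from 0.5 to 1.5, limit read from the data, passing the limit was not always enough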
APOBEC3G inh: inhibitors of human APOBEC3G DNA deaminase | Q9HC16 | recombinant A3G, ssDNA deamination FAM/TAMRA fluorescence | inhibition, % at 20 µM | 330,000 compounds, 0.28% hits | AID 493012;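 active = inhibition of at least 40% at 20 µM, with no more than 30% in the related APOBEC3A deaminase screen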
VLA-4 inh: inhibition in a human VLA-4 binding assay; VLA-4 expressing cells, ligand binding flow cytometry; inhibition, % (about 7 µM as worked out from the volumes in the protocol); AID 2557; P13612; 330,000 compounds, 0.2% hits; in the data active = inhibition above about 50%
APOBEC3G confirm: confirmation of human APOBEC3G DNA deaminase inhibitors; recombinant A3G ssDNA deaminase, UDG/FAM-TAMRA fluorescence; inhibition, % at 20 µM; shares compounds with APOBEC3G inh; 890 compounds, 72% hits;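 active = inhibition reaching a set limit in any replicate at 20 µM, the limit being 80% of the first screen's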
UDG A3G counter: E. coli UDG inhibition in APOBEC3G counter-screen. shares compounds with APOBEC3G inh. UDG counterscreen, FAM/TAMRA oligo fluorescence. inhibition, % at 20 µM. 710 tested, under 10 active. AID 504715;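 active = compounds giving 40% or more inhibition at 20 µM in any one of the three replicates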;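 note: inhibitors lower the FAM signal released by uracil excision and alkaline cleavage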
Target sequence (P12295 whole entry, looked up): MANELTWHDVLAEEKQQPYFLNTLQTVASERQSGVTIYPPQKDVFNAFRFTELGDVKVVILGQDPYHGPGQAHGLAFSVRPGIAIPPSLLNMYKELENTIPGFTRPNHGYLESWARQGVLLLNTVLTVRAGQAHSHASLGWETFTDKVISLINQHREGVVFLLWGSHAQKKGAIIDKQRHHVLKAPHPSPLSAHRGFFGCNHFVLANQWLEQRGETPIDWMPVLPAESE
Hits are given with their value. An excerpt weighted towards active compounds, which were near 1.8% of everything screened.

What do the screens show for `COC(=O)c1sc(=S)n(-c2cccc(Cl)c2)c1N`?
A3A deaminase: inactive; MIN6 prolif: inactive; CendR NRP1 mod: inactive; APOBEC3G inh: 54; VLA-4 inh: inactive; APOBEC3G confirm: 30; UDG A3G counter: inactive

How did COc1ccc(-c2nc3ccccc3c(=O)n2NC(=S)N(C)C)cc1 do in these assays?
A3A deaminase: inactive; MIN6 prolif: inactive; CendR NRP1 mod: inactive; APOBEC3G inh: 52.5; VLA-4 inh: inactive; APOBEC3G confirm: 64.1; UDG A3G counter: inactive

What do the screens show for `Cc1c(NC(=O)COC(=O)C(c2ccc(Cl)cc2)C(C)C)c(=O)n(-c2ccccc2)n1C` (centres undefined)?
A3A deaminase: inactive; MIN6 prolif: inactive; CendR NRP1 mod: inactive; APOBEC3G inh: inactive; VLA-4 inh: inactive

What do the screens show for `CC1(C)CC(C(N)=S)CCO1` (centres undefined)?
A3A deaminase: inactive; MIN6 prolif: inactive; CendR NRP1 mod: inactive; APOBEC3G inh: inactive; VLA-4 inh: inactive

Results for CCN(CC)c1ccc(NC(=O)c2ccccn2)cc1S(=O)(=O)Nc1ccccc1OC ?
A3A deaminase: inactive; MIN6 prolif: inactive; CendR NRP1 mod: inactive; APOBEC3G inh: 56.2; APOBEC3G confirm: 50.8; UDG A3G counter: inactive

Results for S=c1[nH]nc(-c2cc(-c3ccccc3)n[nH]2)n1/N=C/c1cccc(Cl)c1 ?
A3A deaminase: inactive; MIN6 prolif: inactive; CendR NRP1 mod: inactive; APOBEC3G inh: 52.9; VLA-4 inh: inactive; APOBEC3G confirm: inactive; UDG A3G counter: inactive

What do the screens show for `CCOC(=O)c1c(NC(=O)CCC(=O)O)sc2c1CCCCC2`?
A3A deaminase: inactive; MIN6 prolif: inactive; CendR NRP1 mod: inactive; APOBEC3G inh: 40; VLA-4 inh: inactive; APOBEC3G confirm: inactive

What do the screens show for `Cc1ccc(S(=O)(=O)N2CCCC(C(=O)NC3=NCCS3)C2)cc1` (centres undefined)?
A3A deaminase: inactive; MIN6 prolif: inactive; CendR NRP1 mod: inactive; APOBEC3G inh: inactive; VLA-4 inh: inactive

How did O=C(CCCN1C(=O)/C(=C/c2ccc(F)cc2)SC1=S)NC1CCS(=O)(=O)C1 (centres undefined) do in these assays?
A3A deaminase: inactive; MIN6 prolif: inactive; CendR NRP1 mod: inactive; APOBEC3G inh: inactive; VLA-4 inh: inactive

What do the screens show for `CC1(NC(=O)CCc2ccccc2)CCN(CCCc2ccccc2)C1=O` (centres undefined)?
A3A deaminase: inactive; MIN6 prolif: inactive; CendR NRP1 mod: inactive; APOBEC3G inh: inactive; VLA-4 inh: inactive

Results for COc1cc2oc(=O)cc(CN3CCOCC3)c2cc1Cl ?
CendR NRP1 mod: inactive

How did CC1(C)CC(=O)C2=C(C1)OC(N)=C(C#N)C2c1ccccc1 (centres undefined) do in these assays?
A3A deaminase: inactive; MIN6 prolif: inactive; CendR NRP1 mod: inactive; APOBEC3G inh: inactive; VLA-4 inh: inactive

Results for O=[N+]([O-])c1ccccc1/C=N/n1c(-c2ccccc2)n[nH]c1=S ?
A3A deaminase: inactive; MIN6 prolif: inactive; CendR NRP1 mod: inactive; APOBEC3G inh: 51; VLA-4 inh: inactive; APOBEC3G confirm: 81; UDG A3G counter: inactive

Results for CCOC(=O)C1=C(C)N(c2ccccc2)C(=O)/C1=C\c1ccc(O)c(OC)c1 ?
A3A deaminase: inactive; MIN6 prolif: inactive; CendR NRP1 mod: inactive; APOBEC3G inh: 66; VLA-4 inh: inactive; APOBEC3G confirm: inactive

Results for Cc1nn(-c2ccccc2)c(Cl)c1C(=O)NNC(=O)c1ccccc1O ?
A3A deaminase: inactive; MIN6 prolif: inactive; CendR NRP1 mod: inactive; APOBEC3G inh: inactive; VLA-4 inh: inactive

Results for CN(C)S(=O)(=O)n1cc(/C=C(\NC(=O)c2ccccc2F)C(=O)NCCN2CCOCC2)c2ccccc21 ?
CendR NRP1 mod: inactive

How did S=c1[nH]nc(-c2ccccn2)n1/N=C/c1ccc(Cl)c(Cl)c1 do in these assays?
A3A deaminase: inactive; MIN6 prolif: inactive; CendR NRP1 mod: inactive; APOBEC3G inh: 45.5; VLA-4 inh: inactive; APOBEC3G confirm: 45.1; UDG A3G counter: inactive

What do the screens show for `Cc1cc(-c2n[nH]c(=S)n2/N=C/c2cccs2)n[nH]1`?
A3A deaminase: inactive; MIN6 prolif: inactive; CendR NRP1 mod: inactive; APOBEC3G inh: 60; VLA-4 inh: inactive; APOBEC3G confirm: 92; UDG A3G counter: inactive

Results for CCCNC(=O)Cn1sc2nc(C)cc(C)c2c1=O ?
A3A deaminase: inactive; MIN6 prolif: inactive; CendR NRP1 mod: inactive; APOBEC3G inh: 60; VLA-4 inh: inactive; APOBEC3G confirm: 77; UDG A3G counter: inactive
